DRD3 antagonist = D3 dopamine receptor (human) antagonism. D3R cells, DiscoveRx beta-arrestin luminescence, antagonist mode; hits give low values. max response, negative = inhibition, %. 360,000 compounds, 2.5% hits; in the data active = max response below about -50%; inconclusive = no clear call, values can overlap the other calls
Target sequence (P35462 whole entry, looked up): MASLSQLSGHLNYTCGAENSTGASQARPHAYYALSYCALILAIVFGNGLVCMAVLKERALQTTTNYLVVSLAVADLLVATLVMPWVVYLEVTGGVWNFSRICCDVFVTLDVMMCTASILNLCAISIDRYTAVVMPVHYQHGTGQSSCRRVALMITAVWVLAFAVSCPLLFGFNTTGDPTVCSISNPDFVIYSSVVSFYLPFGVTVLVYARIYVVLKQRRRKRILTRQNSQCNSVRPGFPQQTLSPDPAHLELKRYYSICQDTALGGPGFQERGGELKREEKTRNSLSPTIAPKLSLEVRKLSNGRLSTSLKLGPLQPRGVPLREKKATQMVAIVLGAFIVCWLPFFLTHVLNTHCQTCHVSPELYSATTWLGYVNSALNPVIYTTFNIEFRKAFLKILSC
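Cells expressing the human receptor were seeded at 1500 cells/well, incubated overnight at 37 degrees C in 5% CO2, then exposed to library compounds with dopamine controls for 90 minutes at 37 degrees C before luminescent detection.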
D3 ag = D3 dopamine receptor (human) agonism; P35462; D3R DiscoveRx beta-arrestin cells, luminescence, 90 min; max activation, %; 410,000 compounds, 0.58% hits; AID 652048; in the data active = max activation above about 30%
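Cells at 1500/well, incubated overnight, then treated with pinned compounds (dopamine as control) for 90 min at 37 degrees C. DiscoveRx reagent added for 30 - 60 minutes at room temperature; luminescence read.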
ATXN2 expr inh = ATXN2 expression inhibition; HEK-293 ATXN2-luciferase reporter, luminescence, 24 h; Potency, µM (highest dose often 57 µM), most hits filed as inhibitors; 360,000 compounds, 0.72% hits; AID 1745845; also: nearly all actives have a fitted effect of over 55% in size
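ATXN2-luciferase reporter cells (luciferase flanked by upstream and downstream ATXN2 gene portions) were treated 24 h at 37 °C with compounds at up to 57 uM. SteadyGlo luminescence gave expression; GF-AFC fluorescence gave viability.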
HepG2 viability = counter-screen for TGF-b inhibitors: cytotoxicity in HepG2 cells. HepG2 CAGA-GFP viability, ATP luminescence, 18 h. Potency, µM (top dose mostly 46.1 µM), usual class: cytotoxic. 410,000 compounds, 0.76% hits. AID 588856
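CellTiter-Glo luminescence gave cytotoxicity after 18 hours at 37 degrees C. The cells were HepG2 CAGA-GFP in 1% FBS DMEM, stimulated with 500 pg/mL TGF-beta after compound addition. %Activity was normalised to no-cell wells (complete cell-killing) and DMSO (no toxicity), and curves were fitted and classified.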
TGFb SMAD3 inh = inhibitors of TGF-b signaling | 410,000 compounds, 1.2% hits | HepG2 CAGA-GFP TGF-b/SMAD3 reporter, GFP fluorescence, 18 h; TGF-beta stimulated, 500 pg/mL final | Potency, µM (top dose mostly 46.1 µM), hits mostly inhibitors; also: nearly all actives have a fitted effect of over 65% in size
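Cell-based qHTS in HEPG2 carrying a CAGA-GFP Smad reporter; compounds added before 500 pg/mL final TGF-beta, 18 h incubation at 37 degrees C, GFP fluorescence quantified per cell by imaging cytometry.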
ATXN viability = reduces viability in counter-screen for ATXN expression inhibitors | Potency, µM (highest dose often 56.7 µM), usual class: cytotoxic | S2 cells (HEK-293 line with an ATXN2-luciferase reporter) viability, CellTiter-Fluor protease fluorescence, 24 h | 400,000 compounds, 0.49% hits | AID 651635; also: nearly all actives have a fitted effect of over 40% in size
Numbers stand for hits; – = inactive; ? = inconclusive; · = no result shown; ! = not confirmed by another sample. An excerpt weighted towards active compounds, which were near 4.7% of everything screened. Unless noted, calls follow the shape of the dose curve; as a rule, active = well fitted curve in the direction sought with a large enough effect; inconclusive = small, poorly fitted or top-dose-only effect, or another doubt; inactive = no such curve, though single readings can be large; an effect the other way counts as inactive or inconclusive.

SMILES	DRD3 antagonist	D3 ag	ATXN2 expr inh	HepG2 viability	TGFb SMAD3 inh	ATXN viability
CC1(Oc2cccc(C#N)c2)CCN(Cc2ccc(-c3ccccn3)cc2)C1 (configuration not stated)	–	–	–	–	–	–
Cc1ccc(CN(Cc2ccco2)C(=O)COc2ccccc2C)cc1	·	36	–	–	?	–
C=CCN1C(=O)/C(=C/c2ccc(OC(C)=O)c(OCC)c2[N+](=O)[O-])SC1=S	–	–	?	–	7.1µM	·
O=C([C@@H]1CC=C[C@@H]2CCN(C3CC3)C(=O)[C@@H]21)N1CCOCC1	·	·	·	–	–	·
COc1cc(-c2cnc3ccccc3c2)cc2c1OCCN(C(=O)CCn1nc(C)cc1C)C2	·	·	·	·	·	–
FC(F)(F)c1cccc(CN2CCC(c3cc(-c4cccs4)n[nH]3)CC2)c1	-80	–	?	20µM	?	?
CCOC(=O)Cc1c(C)nc2c(-c3ccc(Cl)cc3)c(C(F)(F)F)nn2c1C	·	–	–	–	–	–
c1ccc2c(c1)CCN(CCCNc1nc3ccccc3n3cnnc13)C2	-109	–	–	–	–	?
COc1cc(Cl)ccc1OC1(C)CCN(Cc2ccc(-c3ccccn3)cc2)C1 (configuration not stated)	?	45	–	–	–	?
Cc1cccc2c1-c1sc(C(=O)NCCCN3CCC(C)CC3)cc1CO2	-95.3	–	?	–	?	?
O=C1CCN(Cc2ccccc2)C=C1C(=O)c1ccccc1	–	47.4	–	–	–	–
COCCn1cnnc1SCC(=O)Nc1cccc(S(=O)(=O)N(C)c2ccccc2)c1	–	–	–	–	–	–
CN(C)C1CCC(CC2CCc3ccccc32)CC1 (configuration not stated)	·	·	·	–	–	·
Cc1nc2c([nH]1)CCN(C(=O)c1ccc(NC(=O)c3ccccc3-c3ccccc3)cc1)c1ccccc1-2	·	·	–	·	·	·
CCOc1ccc(NC(=O)CSc2nc(C)c(C(=O)Nc3ccccc3)c(-c3ccc(Cl)cc3)c2C#N)cc1	·	–	–	–	?	?
Cc1ccc(CN2C(=O)C(Cc3ccccc3)Nc3ncnc(N4CCCCC4)c32)cc1 (configuration not stated)	-83.8!	–	–	–	–	?
CN(CCc1ccccc1)C1CCCN(S(=O)(=O)c2cccc(F)c2)C1 (configuration not stated)	-63	–	–	–	–	–
CC(=O)OCC(=O)[C@@]1(O)CC[C@H]2[C@@H]3CCC4=CC(=O)CC[C@]4(C)[C@H]3[C@@H](O)C[C@@]21C	–	–	–	–	–	–
CC(C)C[C@H](N)c1cn([C@@H](CCCCN)C(=O)N2CCNCC2)nn1	–	–	1.6µM	–	?	?
Cc1ccc(CNn2cnnc2SCc2ccc(F)cc2)cc1	–	–	–	–	–	–
CC(c1ccc(N(C)C)cc1)c1ccnc2ccccc12 (configuration not stated)	·	·	·	–	–	·
Cc1cnc(C(=O)O)c[n+]1[O-]	·	–	–	·	·	–
CCN(CC)C(=O)C1CCN(Cc2cccc(OCc3ccccc3)c2)CC1	-61.1	–	–	–	–	–
COc1cccc(C2C=C(c3ccc(C)cc3)Nc3c(C(=O)Nc4ccc(F)cc4)cnn32)c1OC (configuration not stated)	·	–	–	–	?	–
Cc1cc(F)ccc1-c1cc(C(=O)NCc2ccccc2)[nH]n1	-89.0	–	–	–	–	–
SMILES	DRD3 antagonist	D3 ag	ATXN2 expr inh	HepG2 viability	TGFb SMAD3 inh	ATXN viability
CCc1c(C)nc2cc(-c3ccc(OC)c(OC)c3)nn2c1NCC1CC1	–	37.9	–	–	–	?
Cc1c2cnn(CC(=O)N3CCN(c4ccccc4)CC3)c(=O)c2c(C)n1Cc1ccc(F)cc1	·	–	·	–	–	·
COC(=O)c1cc(O)cc(OC)c1C(=O)c1c(O)cc(C)cc1O	–	30.1	–	–	?	–
CCCCN(CCCC)c1ccc(Cn2ccc3ccccc32)cc1	·	·	·	–	18µM	·
CC(=O)Nc1ccccc1-c1nc(CNC(=O)c2ccc(-c3ccccc3F)cc2)c(C)o1	·	·	·	·	·	–
CN(C(=O)CSc1n[nH]c(-c2cccs2)n1)C1CCS(=O)(=O)C1 (configuration not stated)	–	–	–	11.2µM	–	–
COC(=O)c1cccc(NC(=O)CSc2nc(=O)cc(N)n2-c2ccccc2)c1	-51	–	–	–	–	–
Nc1cccnc1S(=O)(=O)c1cccc(C(F)(F)F)c1	–	–	–	–	–	–
COc1ccc(OC)c(NC(=O)CC(=O)Nc2ccc3nc4n(c(=O)c3c2)CCCCC4)c1	·	–	–	–	?	–
COC(=O)C1=CO[C@@H](O)[C@@H]2C(CO)=CC[C@@H]12	·	·	–	·	·	·
O=C(C1CCN(S(=O)(=O)c2cccc3cccnc23)CC1)N1CCn2c1nc1ccccc12	-184.4	–	–	–	–	–
Fc1ccc(C2Nc3cccc4cccc(c34)N2)cc1	-74.9	–	–	–	–	–
Cc1cncc2cccc(S(=O)(=O)N3CCCN(C(=O)CN)C[C@@H]3C)c12	·	·	–	·	·	·
COCCN(CCOC)S(=O)(=O)c1ccc(C(=O)Nc2nnc(C3CC3)o2)cc1	-53	–	–	–	–	–
COc1ccc(NC(=S)N(CCCN2CCC(C)CC2)Cc2cccs2)cc1Cl	-80	–	–	–	?	?
O=C(CN1CCSC1=NCc1ccccc1)c1ccc(Cl)cc1	-66.9	–	–	–	–	–
Oc1ccc(Br)cc1-c1cc(-c2ccccc2Cl)[nH]n1	–	–	–	–	–	–
CN(C)CCCN(C(=O)/C=C/c1cccs1)c1nc2c(F)cccc2s1	?	–	?	12.6µM	17.8µM	?
CC(Oc1ccccc1)C(=O)NCC1Cc2cc(F)cc(-c3ccccn3)c2O1 (configuration not stated)	·	·	·	·	·	–
C=C1C=C(C(F)F)n2ncc(C(=O)Nc3cccc(CC)c3)c2N1	·	·	·	–	–	·
O=C1NC[C@H](Cc2ccccc2)N(CC2CCN(CCC34CC5CC(CC(C5)C3)C4)CC2)C1=O	–	–	–	–	–	–
Cc1ccc(Cn2cnc3c(cnn3C(C)(C)C)c2=O)cc1F	·	·	·	–	–	·
COc1ccc(NC(=O)CN2CCC(n3c(C)nc4cc(F)ccc43)CC2)c(OC)c1	–	131.8	–	–	–	–
